Compound activity as filed in PubChem BioAssay.
MsrA inhibitor: bovine MsrA enzyme inhibitors, primary screen, biochemical, absorbance, HTS; Methionine sulfoxide reductase A (Bos taurus); purified bovine MsrA, absorbance read-out; inhibition, % at 15.5 µM; 0.75% of 360,000 active;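 also: 0% = vehicle wells with enzyme and 100% = reference inhibitor wells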
PG9 binder: binders of HIV-1 gp120 antibody PG9, primary screen, biochemical, TR-FRET | HIV-1 gp120 / PG9 antibody interaction | inhibition, % at 6.7 µM | AID 624416, 2012 | TR-FRET gp120-PG9 antibody binding | 0.43% of 360,000 active; in the data active = inhibition above about 8.5%
sPLA2-III inh: human group III sPLA2 inhibitors, primary screen, biochemical, QFRET, BODIPY PC-A2 liposome substrate | AID 743126, 2013 | inhibition, % at 12.2 µM | 0.56% of 370,000 active | QFRET BODIPY PC-A2 liposome hydrolysis, fluorescence | Group 3 secretory phospholipase A2 (Homo sapiens), Q9NZ20;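 active = inhibition above mean plus 3 SD of compounds lying within the high and low control bounds, cut at about 19% in these data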;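 also: 0% = median of test compound wells and 100% = no enzyme DMSO wells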
Target sequence (Q9NZ20 whole entry, looked up): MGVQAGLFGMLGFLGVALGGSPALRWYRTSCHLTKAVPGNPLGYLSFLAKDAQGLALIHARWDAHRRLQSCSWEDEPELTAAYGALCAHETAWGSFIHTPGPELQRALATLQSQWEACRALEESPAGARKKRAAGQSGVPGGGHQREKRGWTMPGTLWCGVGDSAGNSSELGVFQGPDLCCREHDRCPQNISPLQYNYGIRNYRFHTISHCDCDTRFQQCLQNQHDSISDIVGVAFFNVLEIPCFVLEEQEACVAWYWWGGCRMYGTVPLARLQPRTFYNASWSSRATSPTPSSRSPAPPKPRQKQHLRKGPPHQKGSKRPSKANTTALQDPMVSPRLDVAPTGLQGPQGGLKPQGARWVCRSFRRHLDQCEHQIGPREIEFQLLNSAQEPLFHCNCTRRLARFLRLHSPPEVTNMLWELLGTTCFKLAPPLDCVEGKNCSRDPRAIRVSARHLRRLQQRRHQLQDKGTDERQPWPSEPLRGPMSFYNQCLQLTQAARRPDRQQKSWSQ
rCAG binder-1: binders of r(CAG) RNA repeats, primary screen, biochemical, fluorescence; 1.3% of 370,000 active; AID 651821, 2012; inhibition, % at 3 µM; r(CAG) RNA repeat, TO-PRO-1 dye displacement fluorescence;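 active = inhibition above the plate cutoff, the mean of all test compounds on that plate plus 3 SD, cut at about 35% in these data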;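 also: 0% = DMSO alone and 100% = 100 µM mitoxantrone as full dye displacement; higher means more dye released from RNA so lower well fluorescence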
bovine MsrA act: bovine MsrA enzyme activators, primary screen, biochemical, absorbance, HTS; Methionine sulfoxide reductase A (Bos taurus); purified bovine MsrA, absorbance read-out; activation, % at 10.6 µM; 0.3% of 360,000 active; AID 602163, 2012; in the data active = activation above about 7.5%;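 also: 0% = vehicle and 100% = reference activator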
MsrA conf: bovine MsrA inhibitors, retest, confirmation, biochemical, absorbance, HTS; shares compounds with MsrA inhibitor; purified bovine MsrA, absorbance read-out; inhibition, % at 15.5 µM; 41% of 2,300 active;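 also: coupled to thioredoxin reductase with NADPH and selenocystamine and DMSO as substrate; 0% = vehicle only and 100% = full effect of reference inhibitor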
rCAG binder conf: small molecules binding CAG repeat RNA – biochemical, fluorescence, confirmation | shares compounds with rCAG binder-1 | r(CAG) RNA repeat, TO-PRO-1 dye displacement fluorescence | inhibition, % at 3 µM | 70% of 4,300 active | AID 652065, 2013;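 active = inhibition above a per-plate cutoff, the mean inhibition of sample wells plus 3 SD, cut at about 35% in these data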;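 also: loss of TO-PRO-1 fluorescence as compound displaces dye from 1x1 AA loop RNA; 0% = DMSO only wells and 100% = 100 µM mitoxantrone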
dCAG dye counter: displacement of TO-PRO-1 from CAG DNA duplex, counter-screen for rCAG RNA repeat binder project, biochemical, fluorescence, TO-PRO-1 dye, d(CAG) DNA oligo; shares compounds with rCAG binder-1; d(CAG) DNA oligo TO-PRO-1 dye displacement; inhibition, % at 3 µM; 94% of 4,300 active;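 active = inhibition above its plate's cutoff, the mean test-well inhibition plus 3 SD, cut at about 4.8% in these data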;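 also: 0% = DNA dye mix with DMSO and 100% = 100 µM mitoxantrone; hits displace the dye from DNA and so lower well fluorescence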
dCAG dye DR: inhibitors of DNA CAG/GTC TO-PRO-1 complex, dose response, counter-screen for rCAG RNA repeat binder project, biochemical, fluorescence, TO-PRO-1 dye; shares compounds with rCAG binder-1; DNA CAG/GTC duplex TO-PRO-1 dye displacement fluorescence; IC50, µM; 20% of 250 active; AID 686960, 2013; in the data active = IC50 below about 10 µM
dCAG DNA bind: TO-PRO-1 dye complex inhibitors on d(CAG) DNA, dose response, counter-screen, biochemical, fluorescence, late stage. 80% of 30 active. d(CAG) DNA duplex TO-PRO-1 dye displacement. AID 720649, 2013. IC50, µM. shares compounds with rCAG binder-1; call rule not given here
rCAG binder-2: molecules binding r(CAG) RNA repeats, late stage dose response, late-stage follow-up, biochemical, fluorescence, dose response, powder samples; r(CAG) RNA TO-PRO-1 dye displacement; shares compounds with rCAG binder-1; 100% of 30 active; IC50, µM; call rule not given here
* hit, by the source's call; . = no result given. Rows were chosen to be rich in hits. Some 3.2% of all compounds tested hit in one or more screens of this group. Rule as the data show it, unless noted: active = inhibition above about 4.5%; inactive = the rest.

SMILES	MsrA inhibitor	PG9 binder	sPLA2-III inh	rCAG binder-1	bovine MsrA act	MsrA conf	others
OCC1CN1C1CCCCC1 (centres undefined)	0	0	3	3	-4	.
CCOC(=O)c1c(C=O)c2ccccc2n1Cc1ccccc1	4.9*	-2	-5	1	-2	5.0*
COc1cc(N2CCOCC2)ccc1/C=C1\C(=O)NC(=O)N(Cc2ccc3c(c2)OCO3)C1=O	6.2*	1	-1	25	-5	2
CC(C)c1ccc(-n2c(O)c(C=NC(CCS(C)=O)C(=O)O)c(=O)[nH]c2=S)cc1 (centres undefined)	5.1*	-1	-6	23	-4	4
CC(C)N1OC2CC1c1nc3ccccc3n1C2 (centres undefined)	2	1	7	5	-2	.
CN(C)c1ccccc1	0	-1	-8	-1	0	.
Cc1cc(N(CCCl)CCCl)ccc1C=NNC(=O)Cc1cc(=O)oc2cc(O)ccc12	4	0	-30	20	-11	.
Cc1cc(N(CCCl)CCCl)ccc1/C=N/NC(=O)c1ccco1	4.8*	0	6	1	-13	3
COc1cc2c(cc1OC)C13CCN4C=C5CCOC6CC(=O)N2C1C6C5CC43 (centres undefined)	0	1	12	2	0	.
CNC(=S)N1CCN(CCN=Cc2c(O)n(-c3ccc(C)cc3)c(=S)[nH]c2=O)CC1	4.7*	-1	9	-2	-6	3
CC(C)CCN1CCN(Cc2c(F)cccc2Cl)CC1CCO (centres undefined)	0	-2	-3	-7	-2	.
C/C(=N\NC(=O)c1ccccc1O)c1c(O)n(C2CCCCC2)c(=O)[nH]c1=O	5.0*	-1	-6	83*	-5	6.7*	rCAG binder conf=77*;dCAG dye counter=34*;dCAG dye DR=3.1*;dCAG DNA bind=2*;rCAG binder-2=0.82*
O=C1c2cccc3cccc(c23)C(=O)N1/N=C/c1c(O)n(-c2ccccc2)c(=O)[nH]c1=O	5.1*	-1	1	1	-3	3
O=C(NN=Cc1ccc(N(CCCl)CCCl)cc1)c1cccnc1	5.2*	-1	4	1	-6	4
CCN(CC)S(=O)(=O)c1ccc(N=Cc2c(O)n(-c3ccccc3)c(=O)[nH]c2=O)cc1	2	0	-6	1	-3	.
COc1cc(N2CCOCC2)ccc1C=C1C(=O)NC(=O)NC1=O	4	-1	-4	0	-7	.
N#CCCn1cc(C(=O)Nc2ccccc2Br)c(-c2ccc([N+](=O)[O-])cc2)n1	47*	-1	16	0	3	0
